Rows were chosen to be rich in hits. Some 0.95% of all compounds tested hit in one or more screens of this group.
RE007 growth inh = less growth of the S. pombe RE007 Vpr strain; S. pombe RE007 Vpr strain, BacTiter-Glo ATP luminescence, 24 h; Potency, µM (titrated, usually from 92.2 µM), usual class: inhibitors; 360,000 tested, 0.21% active; AID 651644; active means well fitted falling curve with a large enough effect; inconclusive means small, poorly fitted or top-dose-only effect; inactive means no such curve, though single readings can be large or run the other way; further: nearly all actives have a fitted effect of over 50% in size
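Fission yeast RE007 carrying one integrated HIV-1 vpr copy, seeded at OD 0.01 in PMG+AL medium with 23 nL pinned compound. Grown 24 h at 30 degrees; viability read by BacTiter-Glo luminescence after 5 min.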
LmPK inhibitor = inhibitors of Leishmania mexicana pyruvate kinase; 290,000 tested, 0.37% active; purified LmPK, Kinase-Glo ATP luminescence, 1 h; Q27686; Potency, µM (highest dose often 57.5 µM), most hits filed as inhibitors
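Purified LmPK (0.1 nM) converted ADP (0.1 mM) to ATP with PEP (0.5 mM) in imidazole buffer pH 7.2 with KCl and MgCl2, 1 h at room temperature. ATP was read by Kinase-Glo luminescence; data normalized to uninhibited and no-enzyme controls.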
TbPYK inhibitor = T. brucei pyruvate kinase inhibition; TbPYK enzyme, Kinase-Glo Plus ATP luminescence, 45 min; Potency, µM (top dose mostly 76.8 µM), most hits filed as inhibitors; Q57TT1; 410,000 tested, 0.12% active; further: nearly all actives have a fitted effect of over 50% in size
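T. brucei PYK with substrate was exposed to pin-transferred compounds across a concentration series, then started with 130 uM ADP (final). After 45 min at room temperature, Kinase-Glo Plus luminescence was read, normalized and curve-fitted.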
Giardia FBPA inh-1 = Giardia lamblia aldolase inhibition | purified Giardia FBPA | Potency, µM (highest dose often 59.6 µM), actives largely listed as inhibitors | 290,000 tested, 0.71% active | AID 2451; further: nearly all actives have a fitted effect of over 55% in size
Target sequence (A8B2U2 whole entry, looked up): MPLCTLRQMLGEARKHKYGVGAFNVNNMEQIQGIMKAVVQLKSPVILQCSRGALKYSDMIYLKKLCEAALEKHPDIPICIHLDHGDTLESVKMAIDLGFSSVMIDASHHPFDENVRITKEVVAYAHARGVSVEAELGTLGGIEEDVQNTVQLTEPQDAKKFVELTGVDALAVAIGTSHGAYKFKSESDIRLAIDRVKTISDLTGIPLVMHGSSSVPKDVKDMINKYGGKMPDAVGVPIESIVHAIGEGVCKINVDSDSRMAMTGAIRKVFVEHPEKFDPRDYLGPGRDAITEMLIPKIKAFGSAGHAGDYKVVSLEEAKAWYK
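Giardia FBPA (40 nM reagent) was preincubated 10 min at RT with compound (up to 57.5 uM final), then substrate plus GAPDH/TPI/NAD/arsenate coupling system with diaphorase/resazurin was added; resorufin fluorescence (525/598 nm) was read after 20 min.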
Giardia growth = inhibitors of Giardia lamblia growth; shares compounds with Giardia FBPA inh-1; AID 2785; 1,500 tested, 5% active; Potency, µM (highest dose often 57.5 µM), usual class: inhibitors; Giardia lamblia trophozoite growth inhibition;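 further: trophozoites exposed to compound for 48 h at 37 °C; nearly all actives have a fitted effect of over 70% in size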
Mammalian tox = counter-screen for Giardia aldolase inhibitors: mammalian cell toxicity; shares compounds with Giardia FBPA inh-1; mammalian cell viability counter-screen, qHTS; Potency, µM (top dose mostly 57.5 µM), actives largely listed as inhibitors; 1,500 tested, 4% active; AID 2786;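 further: Chinese hamster ovary cells used as mammalian cytotoxicity surrogate; viability measured as cellular ATP by luminescence; compound exposure lasted 48 h before reading; nearly all actives have a fitted effect of over 60% in size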
Giardia FBPA inh-2 = confirmation of Giardia fructose-bisphosphate aldolase inhibitors; shares compounds with Giardia FBPA inh-1; purified Giardia aldolase enzyme activity, qHTS; Potency, µM (highest dose often 57.5 µM), hits mostly inhibitors; 1,500 tested, 5% active; AID 2787; further: nearly all actives have a fitted effect of over 45% in size
Rabbit aldolase = rabbit FBP aldolase inhibition by Giardia aldolase hits | 1,500 tested, 4% active | shares compounds with Giardia FBPA inh-1 | Potency, µM (series often up to 57.5 µM), actives largely listed as inhibitors | AID 2794 | Rabbit muscle FBPA enzyme inhibition, selectivity counter-screen; further: nearly all actives have a fitted effect of over 60% in size
Target sequence (P00883 whole entry, looked up): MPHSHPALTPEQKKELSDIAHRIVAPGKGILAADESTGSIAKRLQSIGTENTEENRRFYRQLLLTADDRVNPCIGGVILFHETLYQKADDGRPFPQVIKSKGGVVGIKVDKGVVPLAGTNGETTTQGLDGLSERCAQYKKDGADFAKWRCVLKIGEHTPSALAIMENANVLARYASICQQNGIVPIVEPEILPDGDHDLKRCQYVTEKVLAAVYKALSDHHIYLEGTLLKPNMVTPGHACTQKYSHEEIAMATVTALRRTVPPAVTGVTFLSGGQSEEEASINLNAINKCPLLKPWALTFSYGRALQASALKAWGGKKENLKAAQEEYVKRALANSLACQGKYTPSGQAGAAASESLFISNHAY
GAPDH counter = counter-screen for Giardia aldolase inhibitors: GAPDH coupling enzyme. shares compounds with Giardia FBPA inh-1. GAPDH coupling enzyme counterscreen, biochemical, qHTS. Potency, µM (top dose mostly 57.5 µM), actives largely listed as inhibitors. 1,500 tested, 6% active. AID 2795; further: nearly all actives have a fitted effect of over 55% in size
Hits are given with their value; [ ] = dose if it differs, or a comment. Unless noted, the call rests on the fitted dose curve; in most records, active means well fitted curve in the direction sought with a large enough effect; inconclusive means small, poorly fitted or top-dose-only effect, or another doubt; inactive means no such curve, though single readings can be large; an effect the other way counts as inactive or inconclusive.

COc1ccc(C2=Nn3c(nnc3-c3cccc(OC)c3OC)SC2)cc1 was read as Giardia FBPA inh-1 inactive.
Screening COc1ccc(-n2c(COc3cccc(C)c3)n[nH]c2=S)cc1 returned RE007 growth inh inactive, LmPK inhibitor inactive, TbPYK inhibitor inconclusive and Giardia FBPA inh-1 inactive.
`COc1ccc(C)cc1NC(=O)C(NCC(O)c1ccccc1)c1ccccc1` (stereo unspecified) gave RE007 growth inh inactive, LmPK inhibitor inactive, TbPYK inhibitor inactive, Giardia FBPA inh-1 13µM, Giardia growth inactive, Mammalian tox inactive, Giardia FBPA inh-2 inactive, Rabbit aldolase inactive and GAPDH counter inactive.
Screening Nc1nnnn1CC(=O)N/N=C/C=C/c1ccccc1 returned RE007 growth inh inactive, LmPK inhibitor inactive, TbPYK inhibitor inactive and Giardia FBPA inh-1 inactive.
Screening O=C(O)c1ccccc1-c1c2cc(Br)c(=O)c(Br)c-2oc2c(Br)c(O)c(Br)cc12 returned TbPYK inhibitor inactive and Giardia FBPA inh-1 inconclusive.
Screening COc1ccc(NC(=O)Nc2ccc(N3CCOCC3)c3nonc23)c(OC)c1 returned RE007 growth inh inactive, LmPK inhibitor inactive, TbPYK inhibitor inactive, Giardia FBPA inh-1 5µM, Giardia growth inconclusive, Mammalian tox inactive, Giardia FBPA inh-2 inactive, Rabbit aldolase inactive and GAPDH counter inactive.
Screening COc1ccc(CCNC(=O)CNCC2CCCO2)cc1OC (stereo unspecified) returned RE007 growth inh inactive, LmPK inhibitor inactive, TbPYK inhibitor inactive, Giardia FBPA inh-1 16µM, Giardia growth inactive, Mammalian tox inactive, Giardia FBPA inh-2 inactive, Rabbit aldolase inactive and GAPDH counter inactive.
`Cn1c(=O)[nH]c(=O)c2c1nc(SCC(=O)O)n2Cc1ccccc1` gave RE007 growth inh inactive, LmPK inhibitor inactive, TbPYK inhibitor inconclusive, Giardia FBPA inh-1 14µM, Giardia growth inactive, Mammalian tox inactive, Giardia FBPA inh-2 inactive, Rabbit aldolase inactive and GAPDH counter inactive.
CC(C)Cn1c2c(c(O)c(C(=O)Nc3ccc(F)cc3)c1=O)CCCC2 was read as RE007 growth inh inactive, LmPK inhibitor inactive, TbPYK inhibitor inactive and Giardia FBPA inh-1 inactive.
`COc1cc2c(cc1O)CCN[C@@]21CS[C@H]2c3c(OC(C)=O)c(C)c4c(c3C(COC1=O)N1C2C2c3c(cc(C)c(OC)c3O)CC([C@@H]1O)N2C)OCO4` (stereo partly specified) gave TbPYK inhibitor inactive.
Screening COC(=O)c1cccc(NC(=O)c2onc3c2CCCC3)c1 returned RE007 growth inh inconclusive, LmPK inhibitor inconclusive, TbPYK inhibitor inactive and Giardia FBPA inh-1 inactive.
COc1ccc(NC(=S)NC(=O)c2cccnc2)cc1 was read as RE007 growth inh inactive, LmPK inhibitor inactive, TbPYK inhibitor inactive, Giardia FBPA inh-1 7.9µM, Giardia growth 22µM, Mammalian tox inactive, Giardia FBPA inh-2 inactive, Rabbit aldolase inactive and GAPDH counter inactive.
`COc1ccc(CCNC(=O)/C(C#N)=C/c2ccc(OCC(=O)NCC3CCCO3)cc2)cc1OC` (stereo unspecified) gave RE007 growth inh inactive, LmPK inhibitor inactive, TbPYK inhibitor inactive and Giardia FBPA inh-1 inactive.
`CN(CCOc1ccccc1)CC(=O)Nc1ccc(Cl)c(S(=O)(=O)N(C)C)c1` gave RE007 growth inh inactive, LmPK inhibitor inactive, TbPYK inhibitor inactive, Giardia FBPA inh-1 16µM, Giardia growth inactive[10.4 µM], Mammalian tox inactive, Giardia FBPA inh-2 inactive, Rabbit aldolase inactive and GAPDH counter inactive.
For CN(CC(=O)Nc1ccccc1Cl)S(=O)(=O)c1ccc(C(=O)N2CCOCC2)s1 the results were TbPYK inhibitor inactive.
O=C(CSc1nc2ncccc2[nH]1)Nc1c(F)cc(F)cc1Br was read as RE007 growth inh inactive, LmPK inhibitor inactive, TbPYK inhibitor inactive, Giardia FBPA inh-1 25µM, Giardia growth inactive, Mammalian tox inactive, Giardia FBPA inh-2 inactive, Rabbit aldolase inactive and GAPDH counter inactive.
Screening COc1ccc(C)cc1-n1c(SCC(=O)NCc2ccco2)nc2c([nH]c3ccccc32)c1=O returned TbPYK inhibitor inactive.
Screening Cc1cc(Cl)ccc1N=c1ssnc1Cl returned RE007 growth inh inactive, LmPK inhibitor inactive, TbPYK inhibitor inconclusive, Giardia FBPA inh-1 16µM, Giardia growth inactive, Mammalian tox inactive, Giardia FBPA inh-2 inactive, Rabbit aldolase inactive and GAPDH counter inactive.
Screening O=C(O)CC/C(=N/Nc1ncc(C(F)(F)F)cc1Cl)C(=O)O returned RE007 growth inh inactive, LmPK inhibitor inactive, TbPYK inhibitor inactive, Giardia FBPA inh-1 11µM, Giardia growth 16µM, Mammalian tox inactive, Giardia FBPA inh-2 inactive, Rabbit aldolase inactive and GAPDH counter inactive.
Screening Cc1ccc(NC(=O)CNCc2ccccc2Cl)cc1S(=O)(=O)N(C)C returned RE007 growth inh inactive, LmPK inhibitor inactive, TbPYK inhibitor inactive, Giardia FBPA inh-1 22µM, Giardia growth inconclusive, Mammalian tox inactive, Giardia FBPA inh-2 inactive, Rabbit aldolase inactive and GAPDH counter inactive.
Cc1cccc(/C=N/NC(=O)Cn2nnnc2N)n1 was read as RE007 growth inh inactive, LmPK inhibitor inactive, TbPYK inhibitor inactive, Giardia FBPA inh-1 18µM, Giardia growth inactive, Mammalian tox inactive, Giardia FBPA inh-2 inactive, Rabbit aldolase inactive and GAPDH counter inactive.
For Cc1cccc(NC(=O)CSc2cccc3cccnc23)c1 the results were RE007 growth inh inactive, LmPK inhibitor inactive, TbPYK inhibitor inactive and Giardia FBPA inh-1 inactive.
For O=C(c1ccco1)N1CCN(C(=O)c2ccco2)C1=S the results were RE007 growth inh inactive and TbPYK inhibitor inactive.
CCn1c(CSc2nnc(-c3cccnc3)n2-c2ccccc2C)nc2cc(C(=O)O)ccc21 was read as LmPK inhibitor inactive, Giardia FBPA inh-1 7.9µM, Giardia growth inactive, Mammalian tox inactive, Giardia FBPA inh-2 inconclusive, Rabbit aldolase inactive and GAPDH counter inactive.
For COc1ccc(OCCN(C)CC(=O)Nc2c(C)cccc2C)cc1 the results were RE007 growth inh inactive, LmPK inhibitor inactive, TbPYK inhibitor inactive, Giardia FBPA inh-1 14µM, Giardia growth inactive[10.4 µM], Mammalian tox inactive, Giardia FBPA inh-2 inactive, Rabbit aldolase inactive and GAPDH counter inactive.
Screening COC(=O)N1CCN(/[N+]([O-])=N/Oc2ccc([N+](=O)[O-])cc2[N+](=O)[O-])CC1 returned Giardia FBPA inh-1 inactive.
